Source: PubChem BioAssay AID1159606 (Sanford-Burnham Center for Chemical Genomics, 2016)
Out of some 360,000 compounds screened, about 7,300 (2%) were called active. No stated cut-off is given here; in the data, active means inhibition above about 50%; inactive means the rest. Shown is part of a subset that was picked to be rich in actives.

Test: inhibitors of TWEAK-Fn14 signaling, primary screen, luciferase reporter cells, uHTS (AID 1159606)
Conditions: TWEAK-stimulated Fn14 reporter cells, luciferase luminescence, 8 h; at 10 µM; stronger effect = higher value

inhibition, active:
O=C(NC(Nc1nc2ccc([N+](=O)[O-])cc2s1)(C(F)(F)F)C(F)(F)F)c1ccccc1 57.6%
COC(=O)CNC(=O)c1ccc2c(c1)S(=O)(=O)c1ccccc1C2=O 65.4%
Oc1cccc2ccc(/C=C/c3ccc(Br)s3)nc12 57.6%
Cc1cc(C)c(C)c(S(=O)(=O)N[C@@H](C)C(=O)OC(C)C(=O)NC(N)=O)c1C (some centres undefined) 53.7%
O=C1c2ccccc2C2=Nc3ccccc3SC(c3ccccc3F)C12 (centres undefined) 59.2%
O=C(Nc1cccc(NC(=O)N2CCN(c3ccccc3)CC2)c1)N1CCN(c2ccccc2)CC1 86.3%
Cc1csc(SCC(=O)Nc2sccc2C#N)n1 56.5%
CCOC(=O)/C(=C\c1ccc([N+](=O)[O-])cc1)C(=O)c1cc(C(C)=O)c(Nc2ccccc2)s1 104%
COc1ccc(C(=O)n2nc(-c3ccc(Cl)cc3)nc2N)cc1OC 64.1%
CCN1/C(=C\c2ccc3ccccc3[n+]2CC)Sc2cc(C)ccc21 57.2%
O=C(Cc1cccc2ccccc12)NCCC1=CCCCC1 99.4%
CCOc1ccc(N/C=C/C(=O)c2ccccc2)cc1 70.8%
Nc1nnc(SCC(=O)Nc2ccc3nc(SCC(=O)Nc4ccccc4)sc3c2)s1 86.4%
CC(Nc1nc(C(F)(F)F)nc2ccccc12)c1cccs1 (centres undefined) 60.9%
Cc1ccc2occ(/C=N/NC(=O)c3ccccc3C)c(=O)c2c1 70.5%
CCSc1nsc(NC(=O)Nc2cccc(C(C)=O)c2)n1 87.9%
COc1ccc(-c2cn[nH]c2-c2ccc(OC)cc2)cc1 80.3%

inhibition, inactive:
Cc1ccc(NS(=O)(=O)c2cc3c(cc2Br)NC(=O)CO3)cc1C 19.6%
COc1ccc(/C=C2/SC(=O)N(CCCCCC(=O)Nc3ccccc3C(=O)O)C2=S)cc1 40.8%
CC(=O)c1ccc(NC(=O)c2ccc3c(Cl)c4c(nc3c2)CCCC4)cc1 40.1%
O=C(C1CCCO1)N1CCN(C(=O)C23CC4CC(CC(C4)C2)C3)CC1 (centres undefined) -24%
CC(=O)C1=C(C)NC(C)=C(C(C)=O)C1c1cn(-c2ccccc2)nc1-c1cccs1 -6.98%
Cc1ccc(C(=O)/C=C/Nc2ccc(S(=O)(=O)Nc3onc(C)c3C)cc2)cc1 -32%
CCc1cccc(CC)c1NC(=O)COc1ccccc1C(=O)c1cc(C#N)c(=O)n(C2CCCCC2)c1 19.8%
Cc1ccc(S(=O)(=O)N2[C@@H](c3cccc4ccccc34)C(C(=O)O)=C[C@H]2C(C)(C)C)cc1 14.3%
COc1cccc(OC)c1C(=O)Nc1ccc(Cc2ccncc2)cc1 -17.4%
O=C(c1ccccc1)N1CCN(C(=O)c2cc3nc(-c4ccccc4)cc(C(F)(F)F)n3n2)CC1 12%
Cc1nnc(OCC(=O)NCCC2=CCCCC2)c2ccccc12 8.22%
CCc1ccc(-c2nnn(Cc3nc4ccccc4s3)n2)cc1 -5.59%
Cc1nnsc1C(=O)Nc1cccc(Cl)c1C -11.4%
CCOc1ccc(CN2CCN(CCCc3ccccc3)C(CCO)C2)cc1 (centres undefined) 1.65%
CCN1CCC2(CC1)N=C(c1ccc(F)cc1)C(=S)N2C(=O)c1ccc(C)cc1 42.7%
Cc1ccc(S(=O)(=O)CCC(=O)OCC(=O)N(C)Cc2ccccc2)cc1 4.76%
CCCCNC(=O)C[C@@H]1C[C@@]2(C(=O)OCC)CCC=C2N(Cc2cccc3ccccc23)C1=O 14.7%
COC(=O)C1(C)CC1(c1ccccc1)c1ccccc1 (centres undefined) 7.44%
Cc1ccc(-n2c(SCC(=O)N3c4ccccc4Sc4ccccc43)nnc2-c2ccncc2)cc1 20.4%
CN(CC(=O)Nc1ccc(Cl)c(C(F)(F)F)c1)C(=O)CCC(=O)c1ccccc1 7.71%
COc1ccccc1/C=C/C(=O)NC1CC2CCC1C2 (centres undefined) -13.3%
C#CCN(N(C)c1ncc(C(F)(F)F)cc1Cl)S(=O)(=O)c1ccc2ccccc2c1 18%
COC(=O)c1ccc2nc(C3CCCCC3)c(Cc3cccc(F)c3)n2c1 -20.2%
COC(=O)c1ccc(OC(=O)c2nn(C)cc2Cl)c(OC)c1 -9.75%
COC(=O)CCCCC1=CCC2C(=O)C=C(O)C2C1 (centres undefined) -0.75%
O=C(CCS(=O)(=O)c1ccccc1)Nc1nc2c(s1)CCCC2 22%
O=C(Cc1ncc(C(F)(F)F)cc1Cl)Nc1cccc(Br)c1 6.6%
Cn1cnc2c1c(=O)n(Cc1c(Cl)cccc1Cl)c(=O)n2C -7.11%
CN(C)/C=C/c1c(C#N)c(=O)ncn1Cc1ccccc1 1.93%
CSc1ccc(/C=C2\NC(=O)NC2=O)cc1 -11.1%
O=C1CC(c2ccccc2)C(c2ccccc2)=NN1 (centres undefined) -8.4%
O=C1NC[C@H](Cc2ccc(O)cc2)N(C[C@H]2CCCN2C[C@H](Cc2ccccc2)N2C[C@H](Cc3ccccc3)N(CCc3ccccc3)C(=O)C2=O)C1=O -7.56%
CCc1cc(C(=O)Nc2nnc(C3CC3)s2)sc1C 7.61%
Cc1ccc(S(=O)(=O)Nc2ccccc2CNc2c(C)n(C)n(-c3ccccc3)c2=O)cc1 12.4%
Cn1c(N)c(C(=O)COC(=O)/C=C/c2ccc(OC(F)F)cc2)c(=O)n(C)c1=O -0.1%
O=C(COC(=O)c1ccc(O)cc1O)c1ccc2c(c1)OCCO2 -18.5%
CC(C)c1ccc(OCC(O)Cn2cnc3ccccc32)cc1 (centres undefined) -16.5%
CC(C)=CCN1CCN(Cc2ccc(Oc3ncccn3)cc2)CC1CCO (centres undefined) 14.3%
COc1ccc(-c2c(C)cc3oc(=O)cc(-c4ccccc4)c3c2C)cc1F -37%
COCn1c(C(O)c2ccccc2)cc2ccccc21 (centres undefined) 3.63%
CCCCCc1ccc(-c2ccc(OCC)cc2)nc1 -9.17%
CCOc1ccc(NC(=O)C2CCCN(C(=O)Nc3ccccc3)C2)cc1 (centres undefined) -2.21%
Cc1oc2cc(Br)c(O)c(Br)c2c1C(=O)c1ccccc1 -24.8%
Nc1cccc(OCCCCCOc2cccc(N)c2)c1 -9.63%
CCCNS(=O)(=O)c1ccc(CCC(=O)NCc2cccnc2)cc1 6.9%
CC(C)Oc1ccc(S(=O)(=O)N2CCOCC2)cc1NC(=O)C1CSC2(C)CCC(=O)N12 (centres undefined) -10.2%
COc1ccc(C2OC(CCc3ccccc3)Cc3[nH]c(=S)[nH]c(=O)c32)cc1 (centres undefined) -31.7%
NC(=O)Nc1ccccc1C(=O)NCCc1ccccc1 11.8%
CC(C)(C)n1ncc2c(=O)n(Cc3c(Cl)cccc3Br)cnc21 3.93%
COCOCCn1cc(CN2CCS(=O)(=O)N(Cc3ccc(-c4ccc(OC)cc4)cc3)C(CC(C)C)C2=O)nn1 (centres undefined) -6.75%
CN(C)CCCOc1ccc(-c2ccc3nccn3c2)cn1 -18.9%
COC(c1ccccc1)(c1ccccc1)C(Oc1nc(C)cc(C)n1)C(=O)O (centres undefined) 1.41%
COc1ccc(C(=O)NC(C)CCc2ccccc2)c(OC)c1 (centres undefined) -8.93%
CCCc1nc(NCc2ccc3c(c2)OCO3)c2nnn(Cc3ccccc3Cl)c2n1 -10.6%
CNC(=O)C1CCN(S(=O)(=O)c2c(C)noc2/C=C/c2cccc(C)c2)CC1 -21.5%
COc1ccc(N(C)C(=O)CCS(=O)(=O)c2cccc3nsnc23)cc1 36.5%
Nc1[nH]c(C(=O)c2ccccc2)c(-c2ccncc2)c1C(=O)NCc1cccc2ccccc12 36%
O=C(N/N=C/c1cc(Br)c(O)c([N+](=O)[O-])c1)C(O)(c1ccccc1)c1ccccc1 -0.77%
O=C(Nc1ccccn1)C1CCN(S(=O)(=O)c2ccccc2)CC1 -18.5%
CN(Cc1ccc(F)cc1)C(=O)CN1C(=O)c2ccccc2S1(=O)=O 7.88%
c1ccc2c(C[n+]3csc4ccccc43)cccc2c1 -11.1%
CCN1CCN(C(=O)CCN2C(=O)c3ccccc3C2=O)CC1 -7.32%
COc1ccccc1OCCNc1cc(N2CCOCC2)ccc1[N+](=O)[O-] -47.4%
Cc1cc(C(=O)OCC(=O)Nc2ccc(F)c(F)c2)c(C)o1 -6.41%
COC(=O)Nc1ncc(CN2CCCCC2)s1 1.88%
O=C(NCCOc1ccccc1)c1ccccc1F 30.7%
CC(OC(=O)/C=C/c1ccccc1)C(=O)NC1CCCCC1C (centres undefined) -1.03%
Cc1cc(C)n2c(Nc3c(C)cccc3C)c(CCc3ccccc3)nc2n1 -5.1%
CCC(=O)N1Cc2cc(C(=O)NCc3cccc(F)c3)nc(-c3cccc(C4=CCCC4)c3)c2[C@H]1CCO -7.06%
O=C(COC(=O)CCc1nc2ccccc2c(=O)[nH]1)Nc1ccc(N2CCOCC2)cc1 -0.73%
O=C(CSc1nc2ccccc2c(=O)n1Cc1ccc(F)cc1)NCC1CCCO1 (centres undefined) -1.57%
O=C(COC(=O)c1ccc(NS(=O)(=O)c2cccs2)cc1O)Nc1ccc(F)cc1 1.2%
